# CYP2C9 inhib – human CYP2C9 inhibition; P11712; CYP2C9 Supersomes, luciferin-H conversion, luminescence; inhibition, % at 5 µM; actives 20% (n = 96,000);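 active means blocking of liver enzyme CYP2C9 beyond about 50% at 5 µM, limit read from the data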
# PLK1 kinase inh – blocks human PLK1 kinase activity | inhibition, % at 10 µM | actives 0.53% (n = 97,000) | P53350 | AID 619 | recombinant PLK1 kinase, TR-FRET peptide phosphorylation;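 active means inhibition of 50% or more in the single-concentration screen; inactive means inhibition below 50%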;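 further: 0% = DMSO max control and 100% = H-89 dihydrochloride min control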
# Target sequence (P53350 whole entry, looked up): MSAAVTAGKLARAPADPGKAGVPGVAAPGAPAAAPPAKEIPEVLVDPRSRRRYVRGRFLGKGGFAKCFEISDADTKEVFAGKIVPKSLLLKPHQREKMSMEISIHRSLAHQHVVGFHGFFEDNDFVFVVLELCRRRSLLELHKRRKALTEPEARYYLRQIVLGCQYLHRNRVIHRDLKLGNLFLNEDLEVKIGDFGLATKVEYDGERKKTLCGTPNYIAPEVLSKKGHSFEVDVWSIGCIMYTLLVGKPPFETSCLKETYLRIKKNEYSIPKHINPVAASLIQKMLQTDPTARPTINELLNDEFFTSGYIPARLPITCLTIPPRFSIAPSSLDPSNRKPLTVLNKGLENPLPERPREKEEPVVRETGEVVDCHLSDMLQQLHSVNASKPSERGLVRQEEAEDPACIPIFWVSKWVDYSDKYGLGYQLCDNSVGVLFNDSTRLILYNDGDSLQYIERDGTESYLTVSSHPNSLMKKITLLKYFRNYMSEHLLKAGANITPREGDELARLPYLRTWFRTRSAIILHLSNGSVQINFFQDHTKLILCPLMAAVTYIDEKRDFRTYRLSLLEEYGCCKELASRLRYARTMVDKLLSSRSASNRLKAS
# CYP2C19 inh – inhibitors of human CYP2C19; CYP2C19 Supersomes, luciferin-H EGE luminescence, 30 min; inhibition, % at 5 µM; actives 21% (n = 96,000);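 active means CYP2C19 inhibition above a set limit at 5 µM in the primary screen, cut at about 50% in these data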;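 further: plate controls were negative control wells for no effect and 2.5 mM tranylcypromine positive control for full effect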
# CYP2C19 activ – increases human CYP2C19 enzyme activity; P33261; recombinant CYP2C19, luciferin-H EGE luminescence; active compounds read high; 0 = fully inhibited enzyme, 1 = untreated enzyme; activation factor at 5 µM; 96,000 tested, under 10 active;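 active means activation factor of at least 2 at 5 µM in the primary screen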;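 further: 0 = wells with 2.5 mM tranylcypromine and 1 = vehicle-only wells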
# CYP2C9 act – increases human cytochrome P450 2C9 activity | recombinant CYP2C9, luciferin-H conversion, luminescence; active compounds read high; factor 1 = untreated enzyme, 0 = blocked | activation factor at 5 µM | actives 1.4% (n = 96,000) | AID 1024;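 active means activation factor of 2 or more for CYP2C9 at a 5 µM dose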;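 further: 0 = sulfaphenazole-blocked wells and 1 = vehicle-only wells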
# PLK1 PBD inh – Plk1 (human) PBD binding inhibition; actives 0.13% (n = 97,000); Plk1 PBD phosphopeptide binding, fluorescence polarization; inhibition, %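 (tested at about 20 µM)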; AID 693; in the data active means inhibition above about 34%, passing the limit was not always enough
# * = called active by the depositor; · = no result shown. Shown are actives, neighbours in structure and some others; about 28% of the full set was active somewhere.
SMILES,CYP2C9 inhib,PLK1 kinase inh,CYP2C19 inh,CYP2C19 activ,CYP2C9 act,PLK1 PBD inh
CCn1c(SCC(=O)Nc2ccccc2)nnc1-c1ccc(S(=O)(=O)N2CCOCC2)cc1,22,-6,13,0.9,0.8,11
O=C(N/N=C\c1ccc(Sc2ccccn2)o1)c1cccc(Br)c1,82*,-5,84*,0.2,0.2,48
Cn1c(SCC(=O)c2ccccc2)nnc1-c1cccc(N)c1,31,-6,95*,0.1,0.7,-1
O=C(Nc1ccccc1)O/N=C(\c1ccccc1)c1ccccn1,61*,-10,24,0.8,0.4,10
COc1ccccc1CN(Cc1nc2ccccc2c(=O)[nH]1)S(=O)(=O)c1ccc2ccccc2c1,·,-12,·,·,·,2
Cc1ccc(C)c(SCC(=O)OCC(=O)c2ccco2)c1,-16,-4,2,1,1.2,1
Cc1cccc(N2C(=O)c3cccc4c(N(C)CCO)ccc(c34)C2=O)c1,7,-29,26,0.7,0.9,-128
O=c1[nH]c(SCc2n[nH]c(=S)n2-c2ccccc2)nc2ccccc12,80*,2,73*,0.3,0.2,-7
COc1ccc(-c2cc(C(F)(F)F)nc(SCC(=O)N3CC(C)OC(C)C3)n2)cc1OC (stereo not given),·,-8,·,·,·,14
CC(C)(C)c1ccc(C(=O)Nc2ccc(CC(=O)O)cc2)o1,-8,5,-3,1,1.1,-3
O=C1c2ccncc2C(=O)N1Cc1cccc(Cl)c1,13,-7,20,0.8,0.9,-6
COc1ccc(C2C=C(c3ccc(Br)s3)Nc3ncnn32)cc1OC (stereo not given),50*,·,98*,0,0.5,·
O=C(NCc1ccco1)C1(c2ccc(Br)cc2)CCCC1,70*,17,31,0.7,0.3,-6
NC(=O)c1ccsc1NC(=O)COc1ccccc1,65*,-6,44,0.6,0.4,-1
Cc1ccc(S(=O)(=O)N(C)CC(O)Cn2c3ccccc3c3ccccc32)cc1 (stereo not given),88*,-9,44,0.6,0.1,2
Cc1cc(C)c(NC(=O)C2CSCCS2)c(C)c1 (stereo not given),·,-6,·,·,·,-20
CC1CCCC(NC(=O)CN(C)S(=O)(=O)c2cccc3cccnc23)C1C (stereo not given),-114,-6,59*,0.4,2.1*,4
CCC(Oc1ccccc1)C(=O)N1CC(C)CC(C)C1 (stereo not given),12,-7,51*,0.5,0.9,-15
COc1ccc(-c2onc(C)c2-c2ccccc2)c(O)c1,41,1,96*,0,0.6,18
Cc1cccc(C(=O)NC2CCN(CC(=O)N3CCOCC3)CC2)c1,-1,-12,-6,1.1,1,-4
Cc1cc(C)nc(NC2=NCCN2C(=O)NC2CCCCC2)n1,34,-1,-8,1.1,0.7,5
CSc1nc(-c2ccccc2)nc(N2CCN(C)CC2)c1C(C)=O,53*,-9,56*,0.4,0.5,-12
CCc1ccc2c(c1)C(c1ccc([N+](=O)[O-])cc1)=NNC(c1ccc(F)cc1)=N2,-2,-4,-17,1.2,1,-23
COCCN1C(=O)C(CC(=O)Nc2ccc(C(=O)O)cc2)SC1=Nc1ccccc1 (stereo not given),3,·,-14,1.1,1,·
CCNS(=O)(=O)c1cc(S(C)(=O)=O)ccc1Cl,-69,-12,3,1,1.7,-21
SMILES,CYP2C9 inhib,PLK1 kinase inh,CYP2C19 inh,CYP2C19 activ,CYP2C9 act,PLK1 PBD inh
O=C(CN1CCN(c2ccc(Cl)cc2)CC1)Nc1cccc(F)c1,67*,-11,39,0.6,0.3,4
CCOC(=O)C1=C(N)OC2=C(C(=O)CC(C)(C)C2)C1c1cccnc1 (stereo not given),71*,-10,76*,0.2,0.3,-25
CN(C)c1ccc(CN(C(=O)COc2ccc(F)cc2)C2CCS(=O)(=O)C2)cc1 (stereo not given),3,-8,39,0.6,1,2
CC(=O)C(=Nc1ccc(Cl)cc1Cl)NNc1cccc(Cl)c1,100*,2,99*,0,0,8
CCCCNC(c1ccccc1)c1ccncc1 (stereo not given),45,-4,70*,0.3,0.6,-5
COc1ccc(-c2noc(C3CCCN(S(=O)(=O)c4ccc(C)c(Cl)c4)C3)n2)cc1OC (stereo not given),57*,-3,68*,0.3,0.4,-20
O=C(NCC(c1cccnc1)N1CCN(c2ccc(F)cc2)CC1)OCc1ccccc1 (stereo not given),82*,-8,85*,0.1,0.2,-16
Fc1ccc(C(c2nnnn2Cc2cccs2)N2CCN(C3CCCC3)CC2)cc1 (stereo not given),-11,-3,80*,0.2,1.1,17
N#Cc1cccc(NC(=O)N2CCC(c3nc4c(nnn4Cc4cccc(Cl)c4)c(=O)[nH]3)CC2)c1,-18,-8,-18,1.2,1.2,21
Cc1cc(C)c2c(CN3CCN(C)CC3)cc(=O)oc2c1,-26,-5,-1,1,1.3,-9
CCc1nnc(SCc2cn3c(C)cc(C)nc3n2)n1N,-26,-11,-20,1.2,1.3,14
CC(c1ccccc1)n1cc(C(=O)NCCCn2ccnc2)nn1 (stereo not given),·,-8,·,·,·,-5
Cc1cc(Nc2nc3ccccc3nc2Cl)n(-c2ccc([N+](=O)[O-])cc2)n1,23,-5,44,0.6,0.8,-6
CC(C)Oc1ccc(C(=O)NC2(C(F)(F)F)N=C3SCCN3C2=O)cc1 (stereo not given),14,-14,-17,1.2,0.9,-2
O=c1c(Cl)c(N2CCN(S(=O)(=O)c3ccc(F)cc3)CC2)cnn1-c1cccc(Cl)c1,19,-8,11,0.9,0.8,-26
Cc1cccc(NC(=S)N(CCc2nc3cc(C)c(C)cc3[nH]2)Cc2cccnc2)c1,32,-13,45,0.6,0.7,8
CN(C)c1ncc(S(=O)(=O)c2ccc(Cl)cc2)c(-c2ccc(Cl)cc2Cl)n1,38,-14,81*,0.2,0.6,10
CCCCn1nnnc1SCC(=O)Nc1ccc2c(c1)OCO2,70*,-15,42,0.6,0.3,-6
COc1ccc(S(=O)(=O)N2CCN(Cc3c[nH]c4ccccc34)CC2)cc1,-1,-1,52*,0.5,1,26
COc1ccc(C)cc1NC(=O)c1nnn(CCc2ccccc2)c1N,-23,0,8,0.9,1.2,-14
O=C(Nc1cccc(F)c1)C1CCN(c2nnnn2-c2ccccc2)CC1,51*,-11,38,0.6,0.5,-11
O=C(NCCCn1ccnc1)c1noc2c1CCCC2,85*,·,69*,0.3,0.2,·

# Source: PubChem (several laboratories)
